aSyn 5UTR act – Activators via SNCA 5'UTR binding, MLPCN; AID 1814, 2009; activity score, % (tested at 7.5 µM), hits read low; alpha-synuclein 5'UTR reporter, activators screen; actives 7.1% (n = 300,000); in the data active = activity score below about -60%
Of the large screens only hits and unclear results are named; the others gave an inactive call. The list is a sample of the results.

CSCc1c(C(=O)NC2CCCc3ccccc32)oc2ccccc12 (stereo not drawn)	none
CCOc1cccc2sc(N(CCCN(C)C)C(=O)c3ccc(S(=O)(=O)N4CCc5ccccc5C4)cc3)nc12	none
Cc1c(C(=O)O)cnc2cc(-c3ccc(Cl)cc3)nn12	aSyn 5UTR act -71
Cc1cccc(OCC(=O)Nc2cccc3nsnc23)c1	aSyn 5UTR act -82.0
CCCCCOc1ccc(C(=O)CCN2CCOCC2)cc1	aSyn 5UTR act -72
Cn1cc(C(=O)c2ccc(Cl)cc2Cl)cc1C(=O)N/N=C(\N)COc1ccc(Cl)cc1Cl	none
CC1CCC/C(=N/Nc2nc3ccccc3s2)C1 (stereo not drawn)	aSyn 5UTR act -134
COC(=O)c1ccc(-c2nc(-c3ccc(Br)o3)no2)cc1	aSyn 5UTR act -108
CC(=O)N1N=C(c2ccc(C)cc2)OC1c1ccc(Br)cc1 (stereo not drawn)	aSyn 5UTR act -174
C=CCn1c(SCC(C)=O)nc2scc(-c3ccc(C)o3)c2c1=O	aSyn 5UTR act -150
COc1ccc2cc3c(N)nn(C(=O)c4ccccc4Cl)c3nc2c1	none
O=c1c(-c2ccccc2)n[nH]c2ccccc12	aSyn 5UTR act -87
Cc1ccc(NC(=O)c2cnccn2)cc1C	aSyn 5UTR act -72
Cc1ccc(NC(=O)c2ccc3nc[nH]c3c2)cc1C	aSyn 5UTR act -169.7
CC(=O)N1CCC(=NNc2nc3ccccc3s2)CC1	aSyn 5UTR act -215
COc1ccc(NC(=O)c2ccc3c(c2)OCCO3)cc1OC	aSyn 5UTR act -104
C=C1CCC2[C@](C)(CO)[C@H](O)CC[C@@]2(C)[C@@H]1C/C=C1\C(=O)OC[C@H]1O (stereo partly drawn)	aSyn 5UTR act -151.1
O=C1/C(=C/c2ccccn2)SC(=S)N1CCc1ccccc1	aSyn 5UTR act -159
O=C(N1CCOCC1)N1CCN(c2nc(-c3ccccc3)cs2)CC1	aSyn 5UTR act -77
COc1cc2cc3c(N)c(C(=O)NCc4ccco4)sc3nc2cc1OC	aSyn 5UTR act -284.2
COC(=O)c1cccc(Nc2ncnc3ccc(C)cc23)c1	aSyn 5UTR act -88
C=CCn1c(C)csc1=Nc1ccc(C(C)=O)cc1	aSyn 5UTR act -99
COc1nc(-c2ccccc2)nnc1-c1ccccc1	aSyn 5UTR act -123.6
O=C(Nc1ccc(CN2CCCCC2)cc1)c1sc2ccccc2c1Cl	aSyn 5UTR act -159
Clc1ccc(/C=N\Nc2ccccc2)cc1	aSyn 5UTR act -67
Cc1ccc(NCc2nc3ccccc3n2C)cc1C	aSyn 5UTR act -113
O=C(c1ccccc1)c1coc2ccc(O)c(Cl)c12	aSyn 5UTR act -96
Cc1ccc(NC(=O)c2noc3c2CCCCC3)cc1	aSyn 5UTR act -117.2
C/C(=N\Nc1nc(C)cc(-c2ccccc2)n1)c1ccccc1	aSyn 5UTR act -102
O=c1[nH]c(/C=C/c2ccccn2)nc2ccccc12	aSyn 5UTR act -176
CCc1nc(N)nc(N)c1-c1ccc(Cl)cc1	none
Nc1ccc(Nc2nc(-c3cc4ccccc4oc3=O)cs2)cc1	aSyn 5UTR act -199.9
O=C(NC1CCCCC1)c1noc2c1CCCCC2	aSyn 5UTR act -90.2
CCCCOC(=O)c1cc(-c2ccc(/C=N/n3cnnc3)o2)ccc1Cl	aSyn 5UTR act -74
COc1ccc(/C=N/n2cc(-c3ccccc3)nc2N)cc1	aSyn 5UTR act -134
Clc1cccc(/C=N/Nc2nc(Cl)nc3ccccc23)c1	aSyn 5UTR act -172
O=C(NCc1csc(-c2cccs2)n1)c1ccsc1	aSyn 5UTR act -112
COc1ccc(-c2noc(-c3ccc(Br)o3)n2)cc1	aSyn 5UTR act -212
COc1cc(/C=C2/C(=O)N(C)C(=S)N2C)ccc1OCc1cccc(F)c1	aSyn 5UTR act -156
CSc1nc2sc3c(c2c(=O)[nH]1)CCC(C)C3 (stereo not drawn)	aSyn 5UTR act -151
Nc1cc(N)nc(SCCOc2ccccc2)n1	aSyn 5UTR act -69
O=C(Nc1ccc(-c2nc3ccccc3s2)c(O)c1)C1=COCCO1	aSyn 5UTR act -80
C/C(=N\NC(=O)c1cccc(O)c1)c1ccc(NC(=O)Cc2ccccc2)cc1	aSyn 5UTR act -85
O=C(/C=C/c1ccccc1[N+](=O)[O-])NCCN1C(=O)S/C(=C\c2ccc(F)cc2)C1=O	aSyn 5UTR act -113
Cc1cc(C(=O)OCC(=O)N2CCc3ccccc32)c(C)o1	aSyn 5UTR act -163
CSc1nc2ccc3nc(NC(=O)c4cccs4)sc3c2s1	aSyn 5UTR act -369.6
Cc1nnc(NC(=O)c2ccc(S(=O)(=O)C(F)F)cc2)s1	aSyn 5UTR act -78.4
Cc1nn(CCOc2ccccc2)c(=O)n1-c1ccc(F)cc1	aSyn 5UTR act -65
Cc1cccc(NC(=O)c2cnc3scc(C)n3c2=O)c1	aSyn 5UTR act -181
Cc1csc2ncc(C(=O)Nc3ccc4c(c3)OCCO4)c(=O)n12	aSyn 5UTR act -169
CC(=O)Nc1cccc(-n2nnc(SCC(=O)c3ccccc3)n2)c1	aSyn 5UTR act -121.3
O=C(c1cccs1)N1N=C(c2ccc(O)cc2)CC1c1ccccc1 (stereo not drawn)	aSyn 5UTR act -71.7
CCOc1cccc(-c2cc(C(=O)NN)[nH]n2)c1	aSyn 5UTR act -63.6
O=C(Nc1ccc(N2CCN(C(=O)c3ccccc3)CC2)cc1)c1ccc(Br)o1	aSyn 5UTR act -69
Cc1ccc(N2NC(C)(c3cccs3)NC2=S)cc1 (stereo not drawn)	aSyn 5UTR act -150.7
Cc1cc(-c2nc(-c3ccc(C(C)(C)C)cc3)no2)no1	aSyn 5UTR act -171
CC(C)CCSc1nc2ccccc2[nH]1	aSyn 5UTR act -107
ClCc1csc(N/N=C/c2cccs2)n1	aSyn 5UTR act -72
CC(=O)N(C)c1nnc(-c2ccccn2)s1	aSyn 5UTR act -71
CCC1CCCCN1C(=O)CSc1nnc(-c2ccc(Cl)s2)o1 (stereo not drawn)	aSyn 5UTR act -62
Cc1csc2nc(CNC(=O)c3ccco3)cn12	aSyn 5UTR act -67.7
C/C(=N\OC(=O)Nc1ccccc1)c1ccc(C)cc1	aSyn 5UTR act -113
CCOc1ccc(OCC(=O)NCCS(=O)(=O)N2CCN(c3ccc(F)cc3)CC2)cc1	aSyn 5UTR act -72
O=C(Nc1ccc2c(c1)OCCO2)c1ccc(Cl)c(S(=O)(=O)N2CCOCC2)c1	aSyn 5UTR act -67
CCNc1nc(C)c2cc(Br)c(=O)n(CC)c2n1	none
O=C(CSCc1ccc(F)cc1)N1CCN(c2ccccc2)CC1	aSyn 5UTR act -66
O=C(NC1CCCCCC1)C(=S)NC1CCCCC1	aSyn 5UTR act -97.9
COc1ccc(/C(N)=N/OC(=O)c2ccc(Br)o2)cc1	aSyn 5UTR act -155
Cc1cccnc1NC(=O)c1cc2ccccc2oc1=O	aSyn 5UTR act -200
COc1ccc(/C=N/NC(=O)c2cnccn2)cc1O	aSyn 5UTR act -63
Oc1ccccc1C1CC(c2cccs2)=NC(c2ccc(Cl)cc2)N1 (stereo not drawn)	aSyn 5UTR act -94.0
N=c1oc2cc(O)ccc2cc1C(=O)Nc1ccc(Br)cc1	aSyn 5UTR act -172
COc1ccc(/C(C)=N/NC(=O)c2nc(C)cc(C)n2)cc1	aSyn 5UTR act -114
Nc1ccc2oc3ncccc3c(=O)c2c1	aSyn 5UTR act -97.5
CCCCCC(=O)N/N=C(\C)c1ccc(N2CCCCC2)cc1	aSyn 5UTR act -65.0
COc1ccc(-c2ccc(SCC(=O)Nc3cccc(C(C)=O)c3)nn2)cc1OC	aSyn 5UTR act -82
COc1ccc(N/N=C(/C)c2cnnc(-c3ccccc3)n2)cc1	aSyn 5UTR act -70
